From PubChem BioAssay AID489018 (Southern Research Specialized Biocontainment Screening …, 2010)
Out of some 2,300 compounds screened, about 350 (15%) were called active. The rule behind the calls is not given here. A selection follows. Entries with a potency or affinity are not part of this list.

assay: HepG2 cell cytotoxicity, dose response, cytotoxicity control for non-replicating M. tuberculosis project (AID 489018); details: series mostly up to 20 µM;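 note: HepG2 human liver cells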

SMILES | outcome
O=C(OCc1ccc(Cl)c(Cl)c1)c1ccccn1 | inactive
COc1ccccc1NC(=O)c1ccc([N+](=O)[O-])o1 | inactive
O=C(c1ccc([N+](=O)[O-])o1)N1CCc2ccccc2C1 | inactive
O=C(Nc1sc2c(c1C(=O)O)CCCC2)c1ccc(F)cc1 | inactive
COc1cc2c(cc1OC)CN(C(=O)c1ccc([N+](=O)[O-])o1)CC2 | inactive
O=C(Nc1sc2c(c1C(=O)O)CCCCC2)c1ccccc1F | inactive
CCOC(=O)COc1ccc2c3c(c(=O)oc2c1C)CCC3 | inactive
O=C(COC(=O)c1ccc(Cl)s1)c1ccc[nH]1 | inactive
COc1ccccc1OCCNC(=O)c1cc([N+](=O)[O-])cc([N+](=O)[O-])c1 | inactive
O=C(OCC(=O)N1CCN(c2ccccc2)CC1)c1ccc2ccccc2n1 | inactive
O=C(OCC(=O)c1c[nH]c2ccccc12)c1ccc([N+](=O)[O-])s1 | inactive
CCCCCC/C(=N/O)c1ccccn1 | inactive
Cc1cccc2cc(C#N)c(NCCCn3ccnc3)nc12 | inactive
c1ccc(-c2nc(NCCCn3ccnc3)c3ccccc3n2)cc1 | inactive
CC(C)OC(=O)c1cc(C(=O)c2cc(Cl)ccc2O)coc1=N | inactive
O=C1NN(c2ccccc2)C(=O)/C1=C/c1ccc(Sc2ccc(Cl)cc2)o1 | inactive
COC(=O)COc1ccc2c(-c3cccc([N+](=O)[O-])c3)cc(=O)oc2c1 | inactive
Cc1cc(NC(=O)c2cc([N+](=O)[O-])cc([N+](=O)[O-])c2)no1 | inactive
C/C(=N\NC(=O)CCc1ccccc1)C1C(=O)c2ccccc2C1=O | inactive
NC(=O)N/N=C\c1cc(Br)ccc1O | inactive
O=C(CCc1ccccc1)NC1C2CC3CC(C2)CC1C3 (stereo not drawn) | inactive
Cc1cc(C(=O)N/N=C/c2cccc(Cl)c2Cl)no1 | inactive
CN1CC(=O)NC1=NC(=O)C12CC3CC(CC(C3)C1)C2 | inactive
O=C(NNC(=O)c1cnccn1)c1ccc(Cl)c(Cl)c1 | inactive
Cn1cnc([N+](=O)[O-])c1Sc1ccc(Br)cc1 | inactive
CCc1ccc(N2CCN(CCNC(=O)Nc3ccc(OC)cc3)CC2)cc1 | inactive

SMILES | outcome
O=C(OCc1cccc([N+](=O)[O-])c1)c1ccc2ccccc2n1 | inactive
O=c1c2c([N+](=O)[O-])cc([N+](=O)[O-])cc2nc2ccccn12 | inactive
CCOC(=O)C(=O)NC12CC3CC(CC(C3)C1)C2 | inactive
O=C(CCCOc1ccccc1)OCn1nnc2ccccc2c1=O | inactive
COc1ccc(NC(=O)Nc2ccc(O)c3ccccc23)cc1 | inactive
CCOc1ccc2ccccc2c1/C=N/NC(=O)c1ccncc1 | inactive
CCS(=O)(=O)c1ncc(Cl)c(C(=O)Nc2ccc(S(=O)(=O)N(C)c3ccccc3)cc2)n1 | inactive
CCOC(=O)c1c(NC(=O)COC(=O)c2ccccn2)sc2c1CCC2 | inactive
Clc1ccc(OCCOCCN2CCc3ccccc3C2)c(Cl)c1 | inactive
CC(C)OC(=O)C(C)Oc1ccc(C(=O)NCCc2ccccc2)cc1 (stereo not drawn) | inactive
CC1(C)OC(c2ccccc2)=C/C(=C\C=N\NC(=O)c2ccncc2)O1 | inactive
CN(C)CCC(=O)N1c2ccccc2Sc2ccc(Cl)cc21 | inactive
Cc1ccc2nc(N(CCCN(C)C)C(=O)c3ccc4c(c3)CCCC4)sc2c1 | inactive
CCc1ccc(OCC(=O)NNC(=O)c2cnccn2)c(Br)c1 | inactive
O=C(N/N=C\c1ccc(Cl)s1)C1COc2ccccc2O1 (stereo not drawn) | inactive
Clc1ccc(N=c2ssnc2Cl)nc1 | inactive
S=C1SCN(Cc2ccco2)CN1Cc1ccco1 | inactive
CN(C)S(=O)(=O)c1ccc(C(=O)Oc2ccccc2)cc1 | inactive
CCC(C)[C@H]1CN=C(N)N1CCc1cccc2ccccc12 (stereo partly drawn) | inactive
Cc1cc(-c2c(C)[nH]n(-c3ccccc3)c2=O)n[nH]1 | inactive
COc1ccc2oc(=O)c(/C(C)=N/NC(=O)c3ccncc3)cc2c1 | inactive
C/C(=N\Nc1nc2ccccc2nc1C)c1ccccc1O | inactive
N=c1oc2ccc(Cl)cc2cc1C(=O)NC1CCCCCC1 | inactive
O=C(Oc1ccc(F)cc1)c1ccc2c(=O)n3c(nc2c1)CCC3 | inactive
Cc1ccc(-c2nnc(SCC#CCOC(=O)c3ccco3)o2)cc1 | inactive
CCOC(=O)C1=C(C)C/C(=N\NC(=O)c2ccccc2O)CC1 | inactive

SMILES | outcome
Cc1cc(C)nc(Sc2ncnc(N)c2[N+](=O)[O-])n1 | inactive
Oc1ccccc1-c1nnc(COc2ccccc2)o1 | inactive
CNC(=O)COC(=O)c1ccc(-c2nc3ccccc3s2)s1 | inactive
CC(C)N1CCc2c(sc(NC(=O)CCS(=O)(=O)c3ccccc3)c2C#N)C1 | inactive
CCCCNC(=O)Nc1nnc(-c2ccc(OCC)cc2)o1 | inactive
Cc1ccc(CCC(=O)Nc2ccc(C)c(C)c2)o1 | inactive
Cc1ccc(C(=O)Nc2nnc(C3=COCCO3)o2)cc1C | inactive
C/C(=C\C(=O)c1ccc(Br)cc1)NNC(=O)c1ccccc1 | inactive
Cc1n[nH]c(=S)n1/N=C/c1ccc(OCc2ccc(Cl)cc2Cl)cc1 | inactive
CC(C)(C)c1csc(NC(=O)c2ccccc2O)n1 | inactive
O=C(O)c1ccccc1-c1ccccc1C(=O)Nc1nc2ccccc2s1 | inactive
Cc1ccc2c(c1)C(=O)C(=O)N2CCCOc1ccccc1 | inactive
CCCn1c(NC(=O)c2ccc([N+](=O)[O-])o2)nc2ccccc21 | inactive
COC(=O)c1ccc(C(=O)NC2CCCc3c2cnn3-c2cc(F)cc(F)c2)nc1 (stereo not drawn) | inactive
O=C(COC(=O)c1cccc(C(F)(F)F)c1)NCc1ccccc1 | inactive
COC(=O)C1=C(C)N(CC2CC2)C(=NCc2cccc(Cl)c2)N[C@H]1c1ccccc1 | inactive
CCOC(=O)COc1cc(N)c(Cl)cc1Cl | inactive
CC(C)C1O/C(=N/C(=O)Nc2ccc(Cl)c(Cl)c2)NC1=O (stereo not drawn) | inactive
O=c1c2ccccc2sn1-c1ccccc1 | inactive
COC(=O)COc1ccc2cc(-c3ccc(OC)cc3)c(=O)oc2c1 | inactive
CC(C)(C)NC(=O)C(=O)NNC(=O)c1ccc(C(C)(C)C)cc1 | inactive
C#CCSc1nnc(-c2cccc3ccccc23)o1 | inactive
O=C(COC(=O)CCc1c[nH]c2ccccc12)NCc1ccc2c(c1)OCO2 | inactive
COc1ccc(OC(=O)CCc2c[nH]c3ccccc23)cc1 | inactive
O=C(COC(=O)CCc1c[nH]c2ccccc12)NCc1ccc(Cl)cc1 | inactive
N#Cc1ccc(COC(=O)CCc2c[nH]c3ccccc23)cc1 | inactive
